Data reported in PubChem BioAssay (NCATS).
Where “and” joins values, the source holds several entries; their conditions need not be identical. Identical values can stand only once. Records with an inconclusive call do not appear. Entries that show only a call come without a potency. Where a structure was tested more than once in an assay, its records may differ in their call. Calls of active or inactive are those of the source. Calls follow the shape of the dose curve; as a rule, active = well fitted cell-killing curve with a large enough effect; inconclusive = small, poorly fitted or top-dose-only effect; inactive = no such curve, though single readings can be large or run the other way.

Experiment: qHTS of pediatric cancer cell lines to identify multiple opportunities for drug repurposing: Primary screen for NB-EBc1 cells (AID 1347095)
Conditions: NB-EBc1 neuroblastoma viability, CellTiter-Glo luminescence, 48 h; series mostly up to 46 µM
In short: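 ATP-based luminescence (CellTiter-Glo) quantifies viability after a 48-hour exposure. Compounds are dosed across 8 or 11 final concentrations; DMSO and 2.3 µM bortezomib serve as controls.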
Potency is read from the fitted curve at half-maximal effect.

| SMILES | Potency | activity change, negative = cytotoxic |
| --- | --- | --- |
| CC1Cc2ccccc2N1NC(=O)c1ccc(Cl)c(S(N)(=O)=O)c1 (stereo not given) | inactive | – |
| O=C(OC1C[C@H]2CC[C@@H](C1)[N+]21CCCC1)C(O)(c1ccccc1)c1ccccc1 (stereo not given in full) | inactive | – |
| CCCCC(CC)COC(=O)C(C#N)=C(c1ccccc1)c1ccccc1 (stereo not given) | inactive | – |
| NNc1nncc2ccccc12 | inactive | – |
| Oc1ccc(OCc2ccccc2)cc1 | inactive | – |
| Cc1cc(C2CCCCC2)n(O)c(=O)c1 | 7.43 µM (active) | – |
| COc1ccc2cc([C@H](C)C(=O)O)ccc2c1 | inactive | – |
| Nc1ncn([C@H]2C[C@H](O)[C@@H](CO)O2)c(=O)n1 | inactive | – |
| COc1c2occc2cc2ccc(=O)oc12 | inactive | – |
| C[Se]CCC(N)C(=O)O (stereo not given) | inactive | – |
| CC1(C)C(=O)N(CCN2CCC(C(=O)c3ccc(F)cc3)CC2)c2ccccc21 | inactive | – |
| CCCCCCCCCCCCCCCCCCCCCCO | inactive | – |
| O=C(NOCC1CC1)c1ccc(F)c(F)c1Nc1ccc(I)cc1Cl | 15 µM (active) and 8.33 µM (active) | – |
| Cc1nc2n(c(=O)c1CCN1CCC(c3noc4cc(F)ccc34)CC1)CCCC2 | inactive | – |
| N=C(N)c1ccc2cc(OC(=O)c3ccc(N=C(N)N)cc3)ccc2c1 | inactive | – |
| CCN(CCO)CCCC(C)Nc1ccnc2cc(Cl)ccc12 (stereo not given) | 1.18 µM (active) | 13.9% [at 4.84 µM] (inactive) |
| CCN(CC)C(=S)SSC(=S)N(CC)CC | 11.8 nM (active) and 31.3 µM (active) | – |
| NC(=O)Cc1cccc(C(=O)c2ccccc2)c1N | inactive | – |
| Cc1ccc(NC(=O)c2ccc(CN3CCN(C)CC3)cc2)cc1Nc1nccc(-c2cccnc2)n1 | inactive | – |
